GDH-TPI counter-1: counter-screen for M. tuberculosis FBA inhibitors: GDH-TPI coupled enzymes; 1.2% of 360,000 active; GDH-TPI coupled enzyme counterscreen, NADH absorbance; inhibition, % at 4.8 µM; in the data active = inhibition above about 30%;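 note: 0% = DMSO wells and 100% = wells lacking the enzyme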
Mtb hypoxia inh: reduces hypoxia-regulated biosensor signal in M. tuberculosis. M. tuberculosis hypoxia-regulated fluorescent reporter, fluorescence. fluorescence inhibition, % (no concentration beside the values). 0.1% of 300,000 active. AID 1159583; in the data active = fluorescence inhibition mostly above about 23%, no sharp cut-off; inactive = mostly below about 17%
Rv3671c protease: inhibitors of M. tuberculosis serine protease Rv3671c; P9WHR9; inhibition, % at 5.96 µM; 0.048% of 320,000 active; in the data active = inhibition above about 38%;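 note: extracellular domain of Rv3671c used as enzyme; 0% = enzyme with DMSO and 100% = no enzyme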
FadD28 FP inh: M. tuberculosis FadD28 bisubstrate binding inhibition | FadD28 bisubstrate probe binding, fluorescence polarization | inhibition, % at 12.5 µM | 0.22% of 360,000 active; in the data active = inhibition above about 8.5%, passing the limit was not always enough
UGM FP inh: inhibitors of M. tuberculosis UDP-galactopyranose mutase. P9WIQ1. purified UGM, fluorescence polarization probe displacement. inhibition, % at 10 µM. 0.06% of 320,000 active; in the data active = inhibition above about 10%, passing the limit was not always enough
FBA Mtb inh: Mtb fructose-bisphosphate aldolase inhibition; purified M. tuberculosis FBA, fluorescence read-out; 2.3% of 360,000 active; inhibition, % at 1 µM;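 note: 0% = vehicle and 100% = reference inhibitor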
Target sequence (P9WQA3 whole entry, looked up): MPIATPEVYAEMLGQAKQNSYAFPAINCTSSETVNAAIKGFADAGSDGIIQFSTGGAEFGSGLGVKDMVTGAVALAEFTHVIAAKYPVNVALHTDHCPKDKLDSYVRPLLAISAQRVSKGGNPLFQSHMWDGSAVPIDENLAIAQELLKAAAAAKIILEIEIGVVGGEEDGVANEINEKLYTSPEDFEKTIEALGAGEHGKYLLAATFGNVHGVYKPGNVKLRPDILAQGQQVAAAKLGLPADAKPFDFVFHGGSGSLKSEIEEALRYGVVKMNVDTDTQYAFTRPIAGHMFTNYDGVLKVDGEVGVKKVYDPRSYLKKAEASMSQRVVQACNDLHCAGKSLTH
Mtb FBA inh conf: Mtb FBA inhibition, confirmed. shares compounds with FBA Mtb inh. purified M. tuberculosis FBA, fluorescence read-out. inhibition, % at 1 µM. 78% of 5,600 active. AID 651616;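 note: 0% = vehicle wells and 100% = reference inhibitor wells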
GDH-TPI counter-2: GDH-TPI inhibition counter-screen for FBA inhibitors | shares compounds with FBA Mtb inh | GDH-TPI coupled enzyme counterscreen, fluorescence | inhibition, % at 1 µM | 81% of 5,600 active; in the data active = inhibition above about 10%
* hit, by the source's call; nt = no result shown; + = active, no number. A selection: hits, their analogues and other compounds. The true share with any hit is near 3.5%. Cut-off read from the data, not from the text of the source, unless noted: active = inhibition above about 27%; inactive = the rest.

SMILES	GDH-TPI counter-1	Mtb hypoxia inh	Rv3671c protease	FadD28 FP inh	UGM FP inh	FBA Mtb inh	Mtb FBA inh conf	GDH-TPI counter-2
c1ccc2[nH]c(-c3ccnc4ccccc34)nc2c1	25	-3	0	-4	-2	45*	119*	87*
CC(C)(C)C=NNC(=O)C1CC1	nt	-3	nt	nt	nt	nt	nt	nt
COc1ccc(-c2nn(-c3ccccc3)cc2C=NNC(=S)NC(C)C)cc1OC	nt	4	nt	nt	nt	nt	nt	nt
Cc1oc(-c2cccs2)nc1CSCC(=O)NC1CC1	-6	9	7	-1	-1	35*	-2	-6
CC(C)CCNC(=O)c1cc(-c2ccco2)nc2ccccc12	20	8	4	-1	-1	111*	+	+
CCN(c1cccc(C)c1)S(=O)(=O)c1ccc2c(c1)oc(=O)n2C	2	17	1	0	-1	79*	49*	46*
S=c1[nH]nc(-c2ccccc2)n1N=C/C=C/c1ccco1	nt	2	nt	nt	nt	nt	nt	nt
CCOC(=O)C1C2COc3ccccc3C2N2C(=O)N(c3cccc(F)c3)C(=O)[C@]12C (some centres not stated)	nt	8	nt	nt	nt	nt	nt	nt
OC1CCC(Nc2ccn3nc(-c4cccc(Cl)c4)cc3n2)CC1 (configuration not stated)	6	nt	nt	-4	nt	34*	61*	42*
COc1ccccc1CCC(=O)Nc1ccc2c(c1)c(=O)n(C)n2Cc1ccc(F)cc1	10	nt	nt	-1	nt	105*	94*	77*
COc1ccccc1/C=N/NC(=O)c1ccc2c(c1)OCO2	28	nt	7	-5	0	-5	nt	nt
CCc1ccc(C(=O)C[n+]2cccc3cc(OC)ccc32)cc1	6	19	nt	-2	-1	41*	26	20*
O=C(/C=C/c1ccccc1)c1c(O)n(CCc2ccccc2)c(=O)[nH]c1=O	8	-3	-3	-4	0	0	nt	nt
Cc1ccccc1-c1coc2cc(O)ccc2c1=O	20	nt	-15	0	1	48*	97*	81*
Cc1ccc(C)c(NC(=O)Cn2c(=O)n(-c3ccc(CC(=O)NCC4CCCO4)cc3)c(=O)c3ccccc32)c1 (configuration not stated)	nt	5	3	nt	0	nt	nt	nt
Cc1ccc2[nH]c(-c3cccc(N)c3)cc2c1	9	7	12	-6	-2	43*	152*	128*
O=C(CNC(=O)c1ccccc1)NCCCSc1ccccc1	-5	2	6	-5	3	-3	nt	nt
Cc1ccc2nc3[nH]c(=O)[nH]c(=O)c3c(N)c2c1	6	14	nt	-3	nt	105*	-9	-5
COc1ccc(C(=O)NCCCN2CCCC2=O)cc1	3	nt	-1	1	3	5	nt	nt
Cc1ccc(-c2cc(C(=O)OCC(=O)Nc3cc(C)on3)c3ccccc3n2)c(C)c1	9	nt	13	-7	1	103*	58*	50*
CCOC(=O)C1=C(C)N=c2sc(=Cc3ccc(OC(C)=O)c(OCC)c3)c(=O)n2C1/C=C/c1ccccc1 (configuration not stated)	nt	1	nt	nt	nt	nt	nt	nt
CC(=NNc1nc2ccccc2[nH]1)c1ccc(C)o1	nt	8	nt	nt	nt	nt	nt	nt
O=c1[nH]nc(NN=Cc2ccc(Cl)cc2Cl)c(=O)[nH]1	nt	6	nt	nt	nt	nt	nt	nt
O=C(NCCCN1CCOCC1)c1cc(-c2ccc(Cl)s2)nc2ccccc12	14	13	-8	-1	1	64*	172*	145*
CCCC=C1CCCOC(C(=O)NCc2cc(C)n(C)n2)(C(F)(F)F)C1 (configuration not stated)	nt	12	nt	nt	nt	nt	nt	nt
SMILES	GDH-TPI counter-1	Mtb hypoxia inh	Rv3671c protease	FadD28 FP inh	UGM FP inh	FBA Mtb inh	Mtb FBA inh conf	GDH-TPI counter-2
COc1ccc(OC)c(NC(=O)c2cnc3n(c2=O)CCS3)c1	23	19	-4	-3	2	0	nt	nt
COc1ccc(C2NN=C(c3ccc(C)cc3)S2)cc1OC (configuration not stated)	8	1	-2	-1	-5	38*	+	+
O=c1[nH]c(=S)[nH]c2nc(-c3ccccc3)cnc12	16	4	-6	-3	3	2	nt	nt
COc1ccccc1Oc1c(C)oc2c(CN3CCN(CCO)CC3)c(O)ccc2c1=O	nt	5	26	nt	3	nt	nt	nt
NC(=O)c1sc2nc(-c3cccs3)ccc2c1N	25	2	-7	1	2	76*	62*	56*
COc1ccc(CNC(=O)c2ccc3c(c2)N(C)CCS3)cc1	20	-5	8	1	2	52*	86*	59*
Cc1ccc2nc(-c3ccc4c(c3)OCCO4)cc(C(=O)O)c2c1	24	6	5	2	0	14	nt	nt
Cn1c(=O)c2nc(-c3ccccc3)c(-c3ccccc3)nc2n(C)c1=O	13	20	-6	-6	2	44*	81*	78*
O=c1c2c(nc3c(-c4ccccc4)c[nH]n13)CCC2	10	13	9	-2	-3	43*	59*	38*
Fc1ccc(C=Nn2c(COc3ccccc3)n[nH]c2=S)cc1	nt	13	nt	nt	nt	nt	nt	nt
Cc1c(CCC(=O)N2CCC[C@H]2C(=O)O)c(=O)oc2c(C)c3oc4c(c3cc12)CCCC4	27	nt	-6	-6	-2	26	nt	nt
O=C(NNC(=O)C1C2C=CC(C2)C1C(=O)O)c1cc(Cl)ccc1O (configuration not stated)	7	-12	nt	-2	1	65*	59*	55*
CCOC(=O)C1C2COc3ccccc3C2N2C(=O)c3cc(F)c(F)cc3NC(=O)[C@@]12C (some centres not stated)	nt	14	nt	nt	nt	nt	nt	nt
COC(=O)C1=C(c2cccc(OCc3ccccc3)c2)CC2CCC1N2C(=O)NCCN1CCOCC1 (configuration not stated)	nt	3	nt	nt	nt	nt	nt	nt
CC(=O)Nc1cncc(-c2cnn(CC(C)C)c2)n1	25	nt	nt	-2	nt	61*	50*	51*
NC(=O)c1cc2c(s1)-c1cc(Cl)ccc1SC2	-3	4	-9	-2	-1	1	nt	nt
COCCNC(=O)c1cc2c(=O)[nH]c3ccccc3c2s1	19	10	-16	-2	-1	78*	102*	84*
O=C(COC(=O)COc1ccccc1)Nc1cccc([N+](=O)[O-])c1	3	10	0	3	1	0	nt	nt
CN(C)c1ccc(-c2ccnc3c2CC(C)(C(=O)NCC2CC2)O3)cc1 (configuration not stated)	25	nt	nt	0	nt	35*	+	164*
COc1ccc2nc(-c3ccccc3)cc(C(=O)OCC(=O)N3CCCCC3)c2c1	1	4	-42	0	2	87*	+	+
Cc1ccc(S(=O)(=O)NNc2c3ccccc3nc3ccc(Cl)cc23)cc1	10	nt	nt	-1	nt	91*	42*	28*
